Out of some 360,000 compounds screened, about 17,000 (4.7%) were called active. Another 5% or so got no clear call; they are omitted. Rule as the data show it: active = activity change below about -50%; inconclusive = mostly about -30% to -49%; inactive = weaker than that. The full list was thinned out, with actives kept by preference.
Experiment: qHTS for Inhibitors of Inflammasome Signaling: IL-1-beta AlphaLISA Primary Screen
Details: THP-1 LPS/ATP IL-1B secretion, 16 h; at 57.5 µM, hits give low values
In short: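 Secreted IL-1B measured by AlphaLISA bead assay after 16 h compound exposure of THP-1 cells; compounds (final up to 57.5 uM) added 1 h before LPS (250 ng/mL) and ATP (1.25 mM) stimulation; lower signal means less secretion.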
% is scaled to controls: 0 for no effect and ±100 for the full control effect.

Row | SMILES | activity change
1 | CC(C)Cc1ccc(-c2cc3nc(NCc4cccc(Cl)c4)ccn3n2)cc1 | 16.6% (inactive)
2 | CC1(C(=O)NCc2ccc(F)c(F)c2)Cc2c(-c3ccc4c(c3)OCO4)ccnc2O1 (stereo unspecified) | 46.6% (inactive)
3 | O=C(NCC(c1ccco1)N1CCc2ccccc21)c1cccc(F)c1 (stereo unspecified) | -86.4% (active)
4 | CC(C)(COC(=O)Nc1ccccc1)COC(=O)Nc1ccccc1 | -50.5% (active)
5 | COc1ccc(NS(=O)(=O)c2ccc(F)cc2F)cn1 | 0.798% (inactive)
6 | Cc1ccccc1C(OCC(O)CN1CCCCC1CCO)c1ccccc1 (stereo unspecified) | -10.1% (inactive)
7 | COc1ccc(CCOC2OC(CO)C(OC(=O)/C=C/c3ccc(O)c(OC)c3)C(O[C@H]3O[C@@H](C)[C@H](O)[C@@H](O)[C@H]3O)C2O)cc1O (stereo partly specified) | 12.4% (inactive)
8 | CC(C)(O)C(=O)NN(C(=O)c1ccccc1)c1cccc(Br)c1 | -15.5% (inactive)
9 | CCNC(=O)C1(C)CCCN1C(=O)c1ccc(N(C)C)cc1 (stereo unspecified) | 15.5% (inactive)
10 | CC[C@]1(c2ccccc2OC)C(=O)N(C(=O)OC)N1C(=O)OC | -76.7% (active)
11 | O=C(CSc1ncnc2sccc12)N1CCN(C(=O)c2cccs2)CC1 | -0.616% (inactive)
12 | CC[C@]12c3[nH]c4cc(CCC(=O)N(C)C)ccc4c3CCN1C(=O)[C@@H](CC(=O)NCCCN(C)C)C[C@@H]2C(=O)N1CCN(C(=O)c2ccco2)CC1 | 0% (inactive)
13 | CSC1=NCCN1C(=O)c1ccc(S(=O)(=O)N2CCOCC2)cc1 | 2.64% (inactive)
14 | COc1ccc(NC(=O)C(=O)NCC(c2ccco2)N2CCc3ccccc3C2)cc1 (stereo unspecified) | 5.37% (inactive)
15 | N#C/C(=C(/O)COC(=O)COc1ccc(Cl)cc1)c1nc2ccccc2[nH]1 | -99.4% (active)
16 | CCNC(=O)C1(C)CCN(C(=O)c2ccccc2)C1 (stereo unspecified) | 26.9% (inactive)
17 | CCOC(=O)c1cc2ccccc2n1CC(=O)c1ccccc1 | 28.5% (inactive)
18 | COc1cc(SC#N)ccc1N=Cc1c(C)[nH]n(-c2ccc(C)cc2)c1=O | -83.8% (active)
19 | O=C(Nc1ccc(F)cc1)N1CCCC(c2nc3c(nnn3Cc3ccccc3Cl)c(=O)[nH]2)C1 (stereo unspecified) | -15.2% (inactive)
20 | CC(NCc1nc2ccccc2n1C)C12CC3CC(CC(C3)C1)C2 (stereo unspecified) | -94.3% (active)
21 | Cc1cccc[n+]1CC(=O)c1ccccc1 | 22.7% (inactive)

Row | SMILES | activity change
22 | CCOC(=O)C1=C(C)N(C[C@@H]2CC[C@@H](Cc3ccc(-c4ccccc4)cc3)O2)C(=O)NC1c1ccc([N+](=O)[O-])cc1 (stereo partly specified) | -63.7% (active)
23 | COc1ccc(C/C(N)=N/OC(=O)c2ccco2)cc1OC | 9.63% (inactive)
24 | COc1ccc(C(CNC(=O)COc2ccc([N+](=O)[O-])cc2)N2CCCCC2)cc1 (stereo unspecified) | -22.1% (inactive)
25 | CN(C(=O)CSc1nc(C2CC2)nc2ccccc12)c1nc(-c2ccccc2)cs1 | -16.2% (inactive)
26 | CC1=C/C(=N\OS(=O)(=O)c2ccccc2)C=CC1=O | -100% (active)
27 | CC(C)=C1SC(N2CCN(c3ccc(C)c(Cl)c3)CC2)=NC1=O | 25.2% (inactive)
28 | Cc1cc(N2CCN(c3ccc(F)cc3)CC2)n2ncnc2n1 | -4.74% (inactive)
29 | COc1ccccc1-c1nn(Cc2ccccc2)cc1C(=O)N1CCN(c2ncccn2)CC1 | 1.02% (inactive)
30 | Cc1ccc(NC(=O)CCCNC(=O)c2ccc(Cl)cc2)cc1S(=O)(=O)N1CCCCC1 | -6.38% (inactive)
31 | O=C(N/N=C/c1ccc(Cl)cc1)c1nc2ccc([N+](=O)[O-])cc2c(=O)[nH]1 | 7.76% (inactive)
32 | COCc1c(N)c(C)nc(Cl)c1C#N | 0% (inactive)
33 | CC(=O)C1=C(O)C(=O)N(c2ccc(S(N)(=O)=O)cc2)C1c1ccccc1F (stereo unspecified) | 7.68% (inactive)
34 | CCc1nc(N2CCN(C(C)=O)CC2)c2c3c(sc2n1)CCCC3 | -1.89% (inactive)
35 | CC(=O)OCC(COC(C)=O)OC(C)=O | 12.6% (inactive)
36 | CCN(CC)CC1(O)CCN(C(=O)c2ccc(Cl)c(Cl)c2)CC1 | 12.6% (inactive)
37 | Cc1ccc(-c2ccnc3nc(Sc4ncc(C(F)(F)F)cc4Cl)nn23)cc1 | -65.2% (active)
38 | COc1ccc(C2SCCN2S(=O)(=O)c2ccccc2)cc1OC (stereo unspecified) | -9.4% (inactive)
39 | COCCNc1nc(Nc2ccccc2Cl)c2sc(-c3ccccc3)cc2n1 | -12.6% (inactive)
40 | OCCN1CCN(c2ncnc3c2ncn3[C@H]2CN(Cc3ccco3)C[C@@H](CO)O2)CC1 | 10% (inactive)
41 | Clc1cccc(-c2nc(NCC3CCCO3)c3ccccc3n2)c1 (stereo unspecified) | -76.8% (active)
42 | CCCCCCC(=O)Nc1nc(C)c(-c2csc(Nc3cccc(OC)c3)n2)s1 | -17.4% (inactive)

Row | SMILES | activity change
43 | O=C1NC[C@@H](CCCCN2CCN(CCc3ccc(O)cc3)C(=O)C2=O)N(CC2CCCCC2)C1=O | 24.5% (inactive)
44 | CCOCCOC(=O)C1=C(C)NC(=O)NC1c1ccc2c(c1)OCO2 (stereo unspecified) | -7.25% (inactive)
45 | O=C(NC(=S)NC1CCCCC1)c1ccc(Cl)cc1 | -21% (inactive)
46 | CS(=O)(=O)N1CCN(c2ccc(C(=O)NC3C4CC5CC(C4)CC3C5)cc2[N+](=O)[O-])CC1 (stereo unspecified) | 5.99% (inactive)
47 | O=C(Nc1ccc(C(=O)N2CCOCC2)cc1)Nc1cccc(C(F)(F)F)c1 | -10.3% (inactive)
48 | OC(CNCc1ccc(Cl)c(Cl)c1)c1ccccc1 (stereo unspecified) | -69.4% (active)
49 | CCN(CC)CCCN1C(=O)C(=O)/C(=C(/O)c2c(C)nc3ccccn23)C1c1ccc(C)o1 (stereo unspecified) | -3.42% (inactive)
50 | COc1ccc(C(CNC(=O)CSc2ccccc2)N2CCOCC2)cc1 (stereo unspecified) | 0% (inactive)
51 | O=C(/C=C/c1ccc(N2CCOCC2)cc1)c1ccccc1 | -239% (active)
52 | COC(=O)c1ccc2nc(-c3ccc(C)cc3)c(Cc3ccc(OC)cc3C)n2c1 | 16% (inactive)
53 | O=C(NCc1cccnc1)C(=O)Nc1nc(-c2ccccc2)cs1 | 17.3% (inactive)
54 | COC(=O)C[C@H]1C[C@@H]2c3cc(N(C)C)ccc3O[C@@H]2[C@H](CO)O1 | 13.8% (inactive)
55 | CN1OC[C@@H]2CN(C(=O)c3cccnc3)[C@H](c3ccc(N4CCCCC4)cc3)C[C@@H]21 | 3.15% (inactive)
56 | CC(=O)Oc1ccc(-c2nc3c(C)cccc3c(=O)o2)cc1 | 24.4% (inactive)
57 | O=C(CNC(=O)c1ccc(-c2ccccc2)cc1)OCc1ccc(Cl)cc1 | 18.8% (inactive)
58 | NC(c1ccccc1)c1csc(NC(=O)Nc2cccc(C(F)(F)F)c2)n1 (stereo unspecified) | -106% (active)
59 | c1cnc(NC2C3CC4CC(C3)CC2C4)nc1 (stereo unspecified) | 16.6% (inactive)
60 | CC(CC(=O)N1CCN(S(=O)(=O)c2ccccc2)CC1)n1cncn1 (stereo unspecified) | -19.9% (inactive)
61 | N=C1c2ccccc2-c2ccccc21 | 3.3% (inactive)

— PubChem BioAssay AID743279 (National Center for Advancing Translational Sciences (NCATS), 2014)
